Hits are enriched below; roughly 2.4% of the tested compounds scored in any of these assays.
Pol kappa inh – qHTS for Inhibitors of Polymerase Kappa; DNA polymerase kappa (Homo sapiens), Q9UBT6; purified Pol kappa, fluorescent DNA synthesis assay, 10 min; Potency, µM (doses to about 107 µM), without a hit: top-dose activity, negative = inhibition, usual class: inhibitors; actives 0.53% (n = 400,000); AID 588579, 2011; further: potency means the concentration at half of the fitted maximal effect; on the % scale 0 is the no-effect control and ±100 the full control effect
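Fluorescent qHTS in 1536-well format: enzyme (10 nM) and compound sat 15 min at room temperature before 50 nM substrate (final) was added. Signal taken at 0 and 10 min; no-enzyme buffer wells were negative controls.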
APEX1 inh – qHTS Assay for Inhibitors of the Human Apurinic/apyrimidinic Endonuclease 1 (APE1); DNA repair nuclease/redox regulator APEX1 (Homo sapiens), P27695; recombinant APE1, TAMRA/BHQ-2 abasic DNA cleavage fluorescence; Potency, µM (titrated, usually from 65.8 µM), without a hit: at the highest dose activity change, negative = inhibition, most hits filed as inhibitors; actives 0.35% (n = 350,000);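 further: potency means the concentration at half of the fitted maximal effect; plate controls were vehicle for no effect and reference inhibitor for full effect; nearly all actives have a fitted effect of over 55% in size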
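Substrate: short duplex with […] THF abasic site, 5'-TAMRA and 3'-BHQ-2, 50 nM final. APE1 at 0.75 nM, preincubated 15 min RT with compound. Fluorescence increase from first to third read measured activity.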
POLH inh – qHTS for Inhibitors of Polymerase Eta. DNA polymerase eta (Homo sapiens), Q9Y253. recombinant Pol eta, fluorescent DNA replication assay. Potency, µM (titrated, usually from 114 µM), without a hit: at the top dose activity change, negative = inhibition, hits mostly inhibitors. actives 1.2% (n = 390,000). AID 588591, 2011; further: potency means the concentration at half of the fitted maximal effect; on the % scale 0 is the no-effect control and ±100 the full control effect
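Pol eta (10 nM) was preincubated with compounds for 15 min at room temperature, after which fluorescent replication substrate (50 nM final) was added to start the reaction. Fluorescence was read kinetically at 0 and 10 min.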
GLS inhibitor – qHTS for Inhibitors of Glutaminase (GLS) | AID 624170, 2012 | actives 0.21% (n = 410,000) | GLS enzymatic activity, qHTS titration | Potency, µM (doses to about 45.5 µM), for inactives: top-dose activity change, negative = inhibition, hits mostly inhibitors | Glutaminase kidney isoform, mitochondrial (Homo sapiens), O94925; further: potency means the concentration at half of the fitted maximal effect; on the % scale 0 is the no-effect control and ±100 the full control effect
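Enzyme dispensed in phosphate buffer (45 mM, pH 8.2, 0.02% Tween-20), compounds pinned in, then 1 mM L-glutamine solution and the glutamate oxidase–HRP–Amplex Red mix added; fluorescence read immediately and again after 30 min at room temperature.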
Pol beta inh-1 – qHTS Assay for Inhibitors of DNA Polymerase Beta; Pol beta primer extension/strand displacement, fluorescence kinetic; Potency, µM (titrated, usually from 114 µM), for the others: at the top dose activity change, negative = inhibition, most hits filed as inhibitors; actives 1.3% (n = 340,000); further: potency means the concentration at half of the fitted maximal effect; on the % scale 0 is the no-effect control and ±100 the full control effect
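Enzyme-only controls used 10 nM Pol beta; buffer lacking enzyme served as negative control. Compound preincubated 15 min, then 50 nM substrate added; 0 and 10 min reads at room temperature.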
POLI inh – qHTS for Inhibitors of Polymerase Iota | DNA polymerase iota (Homo sapiens), Q9UNA4 | Pol iota fluorescent replication assay, 10 min | Potency, µM (titrated, usually from 115 µM), inactives show at the highest dose activity, negative = inhibition, hits mostly inhibitors | actives 1% (n = 390,000); further: potency means the concentration at half of the fitted maximal effect
Target sequence (Q9UNA4 whole entry, looked up): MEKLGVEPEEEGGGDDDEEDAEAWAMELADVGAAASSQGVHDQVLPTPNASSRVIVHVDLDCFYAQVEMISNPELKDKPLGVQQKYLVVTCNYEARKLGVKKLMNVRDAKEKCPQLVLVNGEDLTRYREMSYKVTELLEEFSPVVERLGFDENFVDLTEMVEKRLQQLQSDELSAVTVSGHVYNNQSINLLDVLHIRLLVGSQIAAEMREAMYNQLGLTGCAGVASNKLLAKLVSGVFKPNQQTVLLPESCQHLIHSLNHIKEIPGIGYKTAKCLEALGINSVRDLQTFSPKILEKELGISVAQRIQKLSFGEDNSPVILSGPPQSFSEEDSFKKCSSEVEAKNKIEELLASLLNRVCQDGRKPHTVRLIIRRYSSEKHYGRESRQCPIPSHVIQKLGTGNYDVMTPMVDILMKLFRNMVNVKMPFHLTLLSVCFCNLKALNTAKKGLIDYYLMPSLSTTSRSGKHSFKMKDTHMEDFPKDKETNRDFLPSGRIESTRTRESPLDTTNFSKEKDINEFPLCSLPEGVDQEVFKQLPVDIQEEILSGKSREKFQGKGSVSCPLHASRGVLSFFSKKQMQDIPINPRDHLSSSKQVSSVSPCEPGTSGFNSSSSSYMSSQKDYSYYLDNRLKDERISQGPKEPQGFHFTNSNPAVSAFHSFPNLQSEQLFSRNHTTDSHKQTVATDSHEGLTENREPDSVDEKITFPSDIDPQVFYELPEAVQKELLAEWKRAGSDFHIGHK
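Pol iota at 10 nM preincubated 15 min with compounds at room temperature; reaction started with fluorescent substrate, 50 nM final. Fluorescence read kinetically at 0 and 10 min; buffer-only wells as negative control.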
Pol beta inh-2 – Inhibitors of DNA Polymerase Beta: Hit validation; shares compounds with Pol beta inh-1; Pol beta primer extension/strand displacement, fluorescence kinetic; Potency, µM, actives largely listed as inhibitors; actives 87% (n = 250); calls by dose curve; further: potency means the concentration at half of the fitted maximal effect
Klenow inh – Inhibitors of DNA Polymerase Beta: Hit Validation in Klenow Fragment Assay; shares compounds with Pol beta inh-1; Klenow exo- polymerase counter-screen, fluorescent DNA substrate; activity change, negative = inhibition, % at 57.1 µM; 250 tested, under 10 active; AID 540300, 2011
HIV RT counter – Inhibitors of DNA Polymerase Beta: Hit Validation in HIV-RT Assay; shares compounds with Pol beta inh-1; HIV-1 RT polymerase activity, counter-screen; activity % (negative = inhibition, positive = activation), % at 57.1 µM; 250 tested, under 10 active
POLB inh gel – Inhibitors of DNA Polymerase Beta: Hit Validation in Radiolabeled Extension Assay; actives 91% (n = 110); shares compounds with Pol beta inh-1; radiolabeled primer extension gel assay, phosphorimager; inhibition, % at 10 µM;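 active means inhibition at 10 µM of 30% or more; inconclusive means no clear call, values can overlap the other calls; inactive means inhibition at 10 µM under 30%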
The depositor's hits bear a star. Unless noted, the call rests on the fitted dose curve; in most records, active means well fitted curve in the direction sought with a large enough effect; inconclusive means small, poorly fitted or top-dose-only effect, or another doubt; inactive means no such curve, though single readings can be large; an effect the other way counts as inactive or inconclusive.

Screening Cc1c(Cc2ccccc2)c(=O)oc2c(O)c(O)ccc12 returned Pol kappa inh inconclusive, APEX1 inh 0%, POLH inh inconclusive, GLS inhibitor inconclusive, Pol beta inh-1 13µM*, POLI inh 8.9µM*, Pol beta inh-2 5*, Klenow inh -27 and HIV RT counter 40.
Screening Nc1c2c(=O)oc(-c3ccccc3)cc2nn1-c1ccccc1 returned Pol kappa inh -8%, APEX1 inh -7%, POLH inh -6%, GLS inhibitor 0%, Pol beta inh-1 17% and POLI inh -1%.
O=C(CCNC(=O)c1ccccc1Cl)Nc1cc(S(=O)(=O)N2CCOCC2)ccc1N1CCCC1 was read as Pol kappa inh -8%, APEX1 inh 3%, POLH inh -23%, GLS inhibitor -1%, Pol beta inh-1 3% and POLI inh -2%.
For O=C(Nc1cnn(Cc2ccc(F)cc2)c1)c1cnccn1 the results were Pol kappa inh -5%, APEX1 inh -3%, POLH inh -16%, GLS inhibitor 15%, Pol beta inh-1 1% and POLI inh 7%.
For CC(=O)Oc1ccc(C(=O)Nc2ccc(C3(C#N)CCCC3)cc2)cc1 the results were Pol kappa inh -33%, APEX1 inh 9%, POLH inh inconclusive, GLS inhibitor -4%, Pol beta inh-1 13µM*, POLI inh 40µM*, Pol beta inh-2 inconclusive, Klenow inh -3 and HIV RT counter 59.
`COc1cccc2sc(Nc3nnc(-c4ccc(F)cc4)o3)nc12` gave Pol kappa inh -22%, APEX1 inh -4%, POLH inh 50µM*, GLS inhibitor 6%, Pol beta inh-1 13µM*, POLI inh -23%, Pol beta inh-2 35*, Klenow inh -3, HIV RT counter 97 and POLB inh gel 85*.
CC(C)n1c(=S)[nH]c2scc(-c3cccs3)c2c1=O was read as Pol kappa inh inconclusive, APEX1 inh inconclusive, POLH inh 18µM*, GLS inhibitor 0%, Pol beta inh-1 7.9µM*, POLI inh 20µM*, Pol beta inh-2 22*, Klenow inh 4, HIV RT counter 10 and POLB inh gel 98*.
For O=C(Nc1cc(S(=O)(=O)Nc2ccc(Cl)cc2)ccc1O)c1ccc(S(=O)(=O)N2CCCCCC2)cc1 the results were Pol kappa inh -21%, APEX1 inh -4%, POLH inh inconclusive, GLS inhibitor 2%, Pol beta inh-1 5.6µM*, POLI inh inconclusive, Pol beta inh-2 22*, Klenow inh -16, HIV RT counter 11 and POLB inh gel 67*.

Screens: PubChem, National Center for Advancing Translational Sciences (NCATS)
